The record followed here is PubChem BioAssay (NCATS).

Records with an inconclusive call do not appear. Values without a mark were called inactive. Active and inactive are the calls of the source. Calls follow the shape of the dose curve; as a rule, active = well fitted curve in the direction sought with a large enough effect; inconclusive = small, poorly fitted or top-dose-only effect, or another doubt; inactive = no such curve, though single readings can be large; an effect the other way counts as inactive or inconclusive.

Test [1] addresses Rap guanine nucleotide exchange factor 3 (Homo sapiens) (UniProt O95398). The test is described as follows: Confirmatory qHTS for antagonist of cAMP-regulated guanine nucleotide exchange factor 3 (EPAC1) (AID 1645880). Also: nearly all actives have a fitted effect of over 55% in size. Also: potency is read from the fitted curve at half-maximal effect.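 As to activity, negative = inhibition: plate controls were DMSO only for no effect and full effect of the ATA control for full effect.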 Particulars: EPAC1 Rap1B-BODIPY-GDP exchange, fluorescence; activity, negative = inhibition: at 115 µM (top of the series). In a few lines: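 Nucleotide exchange uses 100 nM EPAC1, 250 nM RAP1B-BODIPY-GDP and 50 uM GDP, with compounds in a concentration-titration series. After 5 min at room temperature, fluorescence (480 nm ex/540 nm em) is read every 5 min for 30 min. Data are normalized to control ATA and DMSO.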

For test [2] the target is unchanged. Kind of test: Confirmatory qHTS for agonist of cAMP-regulated guanine nucleotide exchange factor 3 (EPAC1) (AID 1645881).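 Also: EPAC1 catalysed release of BODIPY-GDP from Rap1B seen as fluorescence loss; 100% = effect of cAMP agonist control; nearly all actives have a fitted effect of over 75% in size.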 In general terms: qHTS replaces the single test concentration by a dilution series.
Test [3] concerns the target Rap guanine nucleotide exchange factor 4 (Homo sapiens) (UniProt Q8WZA2). The test is described as follows: Confirmatory qHTS for agonist of cAMP-regulated guanine nucleotide exchange factor 4 (EPAC2) (AID 1645884).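 Also: nucleotide exchange releases bodipy-GDP from Rap1 and this lowers its fluorescence; % is scaled to controls: 0 for no effect and ±100 for the full control effect; nearly all actives have a fitted effect of over 65% in size.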
For test [4] the target is unchanged. Kind of test: Confirmatory qHTS for antagonist of cAMP-regulated guanine nucleotide exchange factor 4 (EPAC2) (AID 1645885). Also: nearly all actives have a fitted effect of over 25% in size. As to activity change, negative = inhibition: % is scaled to controls: 0 for no effect and ±100 for the full control effect.
Test [5] has as its target Rap guanine nucleotide exchange factor 3 (Homo sapiens) (UniProt O95398). Kind of test: Counterscreen qHTS for antagonist of cAMP-regulated guanine nucleotide exchange factor 3 (EPAC1) (AID 1645888).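 Also: fluorescence loss as bound BODIPY-GDP is released from Rap1B; % of control where 0% means no effect.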 The essentials: (§1)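 Measured: fluorescence of BODIPY-GDP bound to Rap1B, which falls as exchange proceeds. Conditions include 50 uM competing GDP, 5 and 30 min reads, and a later cAMP challenge for antagonist detection.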

Test [6] shares this target. Kind of test: Counterscreen qHTS for agonist of cAMP-regulated guanine nucleotide exchange factor 3 (EPAC1) (AID 1645889). Also: % of control where 0% means no effect; nearly all actives have a fitted effect of over 40% in size. The essentials: as §1

Chain of Rap guanine nucleotide exchange factor 3 (Homo sapiens) (O95398 whole entry, looked up): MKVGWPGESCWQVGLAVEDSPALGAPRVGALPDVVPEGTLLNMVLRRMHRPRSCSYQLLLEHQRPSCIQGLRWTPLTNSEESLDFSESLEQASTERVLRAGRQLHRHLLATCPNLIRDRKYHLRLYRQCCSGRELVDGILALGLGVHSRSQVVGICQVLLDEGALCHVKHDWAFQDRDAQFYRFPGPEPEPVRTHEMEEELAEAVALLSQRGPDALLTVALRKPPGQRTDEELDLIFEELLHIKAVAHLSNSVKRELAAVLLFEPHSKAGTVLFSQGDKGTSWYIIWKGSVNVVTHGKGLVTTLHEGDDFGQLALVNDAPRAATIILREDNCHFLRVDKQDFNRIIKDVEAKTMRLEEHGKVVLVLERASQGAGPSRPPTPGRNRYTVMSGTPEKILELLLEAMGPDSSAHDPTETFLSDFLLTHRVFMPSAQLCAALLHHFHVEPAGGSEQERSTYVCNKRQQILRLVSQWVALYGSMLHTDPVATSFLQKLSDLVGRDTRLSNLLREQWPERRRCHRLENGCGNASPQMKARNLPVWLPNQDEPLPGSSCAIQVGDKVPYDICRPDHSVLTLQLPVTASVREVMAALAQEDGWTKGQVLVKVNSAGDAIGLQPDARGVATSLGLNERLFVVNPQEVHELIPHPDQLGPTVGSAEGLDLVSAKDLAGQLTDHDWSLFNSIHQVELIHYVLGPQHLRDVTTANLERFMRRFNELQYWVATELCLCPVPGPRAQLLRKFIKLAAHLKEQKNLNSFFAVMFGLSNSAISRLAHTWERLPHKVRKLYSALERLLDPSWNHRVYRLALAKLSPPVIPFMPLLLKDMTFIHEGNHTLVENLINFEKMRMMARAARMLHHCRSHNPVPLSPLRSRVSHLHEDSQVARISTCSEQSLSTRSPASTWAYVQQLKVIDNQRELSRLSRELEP
Chain of Rap guanine nucleotide exchange factor 4 (Homo sapiens) (Q8WZA2 whole entry, looked up): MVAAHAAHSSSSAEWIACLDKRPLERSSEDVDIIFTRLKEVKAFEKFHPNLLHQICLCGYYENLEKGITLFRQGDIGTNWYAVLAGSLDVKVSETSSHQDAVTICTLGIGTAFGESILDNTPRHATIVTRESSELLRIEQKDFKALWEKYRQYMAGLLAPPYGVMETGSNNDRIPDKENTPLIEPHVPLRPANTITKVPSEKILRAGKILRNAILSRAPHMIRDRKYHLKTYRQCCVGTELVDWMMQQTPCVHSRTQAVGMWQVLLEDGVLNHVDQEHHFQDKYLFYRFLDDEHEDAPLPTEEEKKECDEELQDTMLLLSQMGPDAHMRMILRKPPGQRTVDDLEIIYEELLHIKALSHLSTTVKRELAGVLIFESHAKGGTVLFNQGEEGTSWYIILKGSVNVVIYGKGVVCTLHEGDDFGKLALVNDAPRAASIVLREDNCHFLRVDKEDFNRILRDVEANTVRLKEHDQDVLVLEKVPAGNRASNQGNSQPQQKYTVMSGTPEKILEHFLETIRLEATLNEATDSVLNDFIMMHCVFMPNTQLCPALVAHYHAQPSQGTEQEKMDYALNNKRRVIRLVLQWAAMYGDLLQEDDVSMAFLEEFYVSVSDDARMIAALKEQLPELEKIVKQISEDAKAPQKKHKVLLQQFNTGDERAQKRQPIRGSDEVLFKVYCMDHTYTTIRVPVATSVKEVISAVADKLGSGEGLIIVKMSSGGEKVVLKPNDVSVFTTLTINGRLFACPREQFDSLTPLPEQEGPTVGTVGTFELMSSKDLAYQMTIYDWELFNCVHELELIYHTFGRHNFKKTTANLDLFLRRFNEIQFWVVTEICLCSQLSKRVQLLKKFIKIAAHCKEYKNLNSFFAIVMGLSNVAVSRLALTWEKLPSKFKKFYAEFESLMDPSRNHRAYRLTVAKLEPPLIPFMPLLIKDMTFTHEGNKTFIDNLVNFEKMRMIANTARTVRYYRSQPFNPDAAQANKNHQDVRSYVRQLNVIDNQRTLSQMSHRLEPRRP

Consider `CN(CC(=O)Nc1ccccc1Sc1ccccc1)C1CCCCC1`, for which the Potency result in test [1], in test [2], in test [3], in test [4], in test [5] and in test [6] was “inactive” each time.
With `CC1(C(=O)NS(=O)(=O)c2ccc3c(c2)CCO3)CCN1C(=O)C1(c2ccc(Cl)cc2)CCC1` (stereo not given), in test [1], the Potency is 39.8 µM (active). Moreover, the Potency result in test [2] and in test [4] was “inactive” each time. In addition, the activation in test [3] is 1.36% [at 17.1 µM, percent relative to cAMP agonist control]; in test [6], 34% [at 30.8 µM]. In addition, the activity change, negative = inhibition in test [5] was -29.8% [at 30.8 µM].
Take `CCc1ccc(NC(=O)COC(=O)CCC2CCCC2)cc1`: the Potency result in test [1], in test [2], in test [3], in test [4], in test [5] and in test [6] was “inactive” in each case.
As to `Cc1cc(C)cc(OCCSc2nc(-c3ccc(C(C)(C)C)cc3)nc3cc(=O)[nH]n23)c1`, the Potency in test [1] is 67.5 µM (active). In addition, the Potency result in test [2], in test [3], in test [5] and in test [6] was “inactive” in each case. In addition, in test [4], the outcome is “inactive [at 12.7 µM]”.
As for `COc1cccc(/C=N/NC(=O)c2cc3cc([N+](=O)[O-])ccc3s2)c1O`, the Potency in test [1] is 35.5 µM (active). The Potency result in test [2] and in test [4] was “inactive” throughout. The activation in test [3] was 10.9% [at 17.1 µM, percent relative to cAMP agonist control]; in test [6] it was 26.8% [at 30.8 µM]. Further, in test [5], the activity change, negative = inhibition is -2.63% [at 30.8 µM].
For the compound `C=CCOc1ccc(C2N3CC4(CC)CN2CC(CC)(C3)C4=O)cc1` (stereo not given), the Potency entry in test [1], in test [2] and in test [4] was “inactive” throughout. The activation in test [3] is 6.19% [at 17.1 µM, percent relative to cAMP agonist control]; in test [6] it was 36.6% [at 30.8 µM]. The activity change, negative = inhibition in test [5] is -3.19% [at 30.8 µM].
For `O=C(CC(=O)NC1CCCCC1)N/N=C/c1ccc(Cl)cc1`, the Potency result in test [1], in test [2], in test [3], in test [4], in test [5] and in test [6] was “inactive” throughout.
As for `COc1cc(C(C)=O)ccc1COc1ccc(C(=O)O)cc1OC`, the Potency result in test [1], in test [2] and in test [4] was “inactive” throughout. The activation in test [3] was 7.71% [at 17.1 µM, percent relative to cAMP agonist control]; in test [6], -0.313% [at 30.8 µM]. Moreover, in test [5], the activity change, negative = inhibition was -10.4% [at 30.8 µM].
On to `COC(=O)c1cc2ccsc2n1Cc1cccc(F)c1`, for which the Potency entry in test [1], in test [2], in test [3], in test [4], in test [5] and in test [6] was “inactive” each time.
Take `CC(OC(=O)CC1CCCCC1)C(=O)Nc1ccc(S(N)(=O)=O)cc1` (stereo not given): the Potency entry in test [1], in test [2] and in test [4] was “inactive” throughout. Also, the activation in test [3] is 2.89% [at 17.1 µM, percent relative to cAMP agonist control]; in test [6] it was 15.8% [at 30.8 µM]. Besides, the activity change, negative = inhibition in test [5] is -10.1% [at 30.8 µM].
As for `COc1ccc(CCNC2CC(=O)N(CCc3ccc(OC)c(OC)c3)C2=O)cc1` (stereo not given), the Potency entry in test [1], in test [2] and in test [4] was “inactive” in each case. For the same compound, the activation in test [3] was 4.7% [at 17.1 µM, percent relative to cAMP agonist control]; in test [6] it was 8.52% [at 30.8 µM]. Moreover, the activity change, negative = inhibition in test [5] was -1.61% [at 30.8 µM].
Consider `COc1ccccc1N1CCN(S(=O)(=O)c2ccc3c(c2)NC(=O)C(C)C(=O)N3)CC1` (stereo not given), for which the Potency result in test [1], in test [2], in test [3], in test [4], in test [5] and in test [6] was “inactive” in each case.
Take `CSc1ccc(CCNC(=O)c2csc3c2CCCCC3)cc1`: the Potency result in test [1], in test [2], in test [3], in test [5] and in test [6] was “inactive” each time. The outcome in test [4] is “inactive [at 12.7 µM]”.
For the compound `COC(=O)c1ccccc1NC(=O)c1nn(-c2ccc(OC)cc2)c(=O)c2c1c1ccccc1n2C`, the Potency result in test [1], in test [2], in test [3], in test [4], in test [5] and in test [6] was “inactive” throughout.
Take `CCN(CC(=O)Nc1ccccc1OC)C(=O)c1ccc(N(C)S(=O)(=O)c2ccc(C)cc2)cc1`: the Potency result in test [1], in test [2], in test [3], in test [4], in test [5] and in test [6] was “inactive” each time.
`COc1ccc(-n2c(SCC(=O)Nc3ccccc3OC)nc(O)cc2=O)cc1`: the Potency entry in test [1], in test [2] and in test [4] was “inactive” throughout. For the same compound, the activation in test [3] is 4.67% [at 17.1 µM, percent relative to cAMP agonist control]; in test [6], 2.02% [at 30.8 µM]. In addition, the activity change, negative = inhibition in test [5] is -3.75% [at 30.8 µM].
In the case of `Cc1ccc(NC(=O)CN2C(=O)C(c3ccc(C(C)(C)C)cc3)=NC2(C)C)cc1`, the Potency result in test [1], in test [2], in test [3], in test [4], in test [5] and in test [6] was “inactive” throughout.
`CCCCn1c(N)c(N(CCOC)C(=O)c2cccc(S(=O)(=O)N(C)c3ccc(C)cc3)c2)c(=O)[nH]c1=O`: the Potency result in test [1], in test [2] and in test [4] was “inactive” throughout. Also, the activation in test [3] is -4.77% [at 17.1 µM, percent relative to cAMP agonist control]; in test [6], 14.6% [at 30.8 µM]. For the same compound, the activity change, negative = inhibition in test [5] is 3.57% [at 30.8 µM].
For `Cn1cc(C(=O)C(=O)N2CCCCC2)c2ccccc21`, the Potency result in test [1], in test [2], in test [3], in test [4], in test [5] and in test [6] was “inactive” each time.
Take `Cc1cccc(NC(=O)c2cc(S(=O)(=O)N(C)c3ccc(F)cc3)ccc2Cl)n1`: the Potency result in test [1], in test [2], in test [3], in test [4], in test [5] and in test [6] was “inactive” each time.
